Compounds without any hit were thinned out: in the full panel of roughly 83,000, 20% have a hit.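 Note: values are percent growth. 100 is the growth of untreated cells, values between 100 and 0 indicate rising inhibition; between -100 and 0 indicates cell death.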 A number with no mark means an inactive call. Calls of active or inactive are those of the source. The calls were made as follows: active = growth percent below 10; inactive = the rest.

One assay deals with RPMI-8226 leukemia. As to the kind of experiment: NCI-60 one-dose screen, 48 h (100 = growth as untreated, 0 = no growth, -100 = all killed). The note with it: 10 µM unless noted.
For `CC(=O)N(O)CCCCCNC(=O)CCC(=O)N(O)CCCCCNC(=O)CCC(=O)N(O)CCCCCN(CCCCCCCCCC[P+](c1ccccc1)(c1ccccc1)c1ccccc1)CCCCCCCCCC[P+](c1ccccc1)(c1ccccc1)c1ccccc1`, the growth was -13.9% (active). On to `Cn1cc(-c2cc3ncnc(Nc4ccc(CC(=O)Nc5nc(C(C)(C)C)cs5)cc4)c3s2)cn1`, for which the growth is 38.8%. Same read-out and setting: next, `CCOC(=O)C1=C(C)NC(C)=C(C(=O)OC(C)C)C1c1cccc(C#N)c1` (centres undefined): 108%. Same read-out and setting: next, `Cc1cc2nc(C(Cl)Cl)nc(-c3ccc(S(=O)(=O)N(C)C)cc3)n2n1`: 55.3%.

Another assay deals with OVCAR-8 ovarian. The assay is described as above. As to conditions: 10 µM unless noted.
Turning to `COc1ccc(/C=N/NC(=O)c2c(N)nn(C)c2Nc2ccccc2)cc1Oc1ccccc1`, the growth is 87.7%. Take `COc1ccc(/C=N/N=C(/c2ccccc2)c2ccc3nc(-c4ccc(Cl)cc4)[nH]c3c2)cc1`: the growth is 80.4%.

Take `O=C(Nc1cc(C(F)(F)F)cc(C(F)(F)F)c1)Nc1ccc2oc(=O)ccc2c1`: the growth is 14.2%. Consider `COc1ccc(/C=N/NC(=O)CSc2nc(-c3cnccn3)cc(-c3cccs3)c2C#N)cc1OC`, for which the growth was 84.7%.

Turning to `CNC(=O)c1cc(N2CCc3cc(NC(=O)Nc4ccc(N5CCN(C)CC5)c(C(F)(F)F)c4)ccc32)ccn1`, the growth is 95.9%.

On to `Clc1cccc(/C=N/Nc2nc(N/N=C/c3cccc(Cl)c3)nc(N3CCCCC3)n2)c1`, for which the growth is 89.2%.

Regarding `NS(=O)(=O)c1nnc(/N=C/c2c(O)[nH]c3ccccc23)s1`, the growth is 99.9%.

With `COc1ccc(-c2cc(-c3ccc(N(C)C)cc3)n3c(n2)nc2ccccc23)cc1`, the growth is 39.8%. Regarding `Nc1nc(=O)n([C@H]2C[C@H](O)[C@@H](CO)O2)cc1C=O`, the growth was 11.3%. Consider `Cc1ccc(-c2csc(N/N=C/c3cccs3)n2)cc1`, for which the growth is 93.6%. As for `CCCCCCOC(=O)c1cc(-c2ccc(F)cc2)nc2ccccc12`, the growth was 98.1%. On to `COc1cc2oc(-c3cccc(NC(=O)c4cccc([N+](=O)[O-])c4)c3)cc(=O)c2c(OC)c1OC`, for which the growth was 6.56% (active). In the case of `COc1cccc(N2CCN(C3=C(Cl)C(=O)c4ncccc4C3=O)CC2)c1`, the growth was 82.8%. Turning to `CCCCCCNC(=O)Oc1ccc(/C(=C(/C)c2ccc(Cl)cc2)c2ccc(OCCN3CCCCCC3)cc2)cc1`, the growth is 78.2%. The same measure, in the same setting: next, `C=C(C)[C@@H]1CC[C@]2(COCCCNCCCN)CC[C@]3(C)[C@H](CC[C@@H]4[C@@]5(C)CC[C@H](O)C(C)(C)[C@@H]5CC[C@]43C)[C@@H]12`: -40.4% (active); `COc1ccc(/C(=N\NC(N)=S)c2ccc(Cl)cc2)cc1OC`: 37.8%; `Brc1ccc2[nH]cc(-c3nn4cc(-c5nccs5)nc4s3)c2c1`: 10.5%. As for `CN1c2ccccc2Sc2cc(/C=N/Nc3ccnc4cc(Cl)ccc34)ccc21`, the growth was 60.5%. As for `Cn1c(SCC(=O)c2ccc(F)cc2)nc2ccccc2c1=O`, the growth is 94.5%. Consider `CC(=O)OCCCCN1C=C/C(=C\C(=O)n2ccc3ccccc32)c2ccccc21`, for which the growth was 102%.

As for `O=C(/C=C/c1ccc(F)cc1)Nc1cccc2cccnc12`, the growth was 106%. For `CCCCOc1ccc(S(=O)(=O)N2CCN(c3nc(C)cc(N4CCOCC4)n3)CC2)cc1`, the growth was 45%. In the case of `CCCNNC(=O)c1ccc(-c2ccc(NC(=O)CCCCCCC(=O)N[C@H](C(=O)N3C[C@H](O)C[C@H]3C(=O)N[C@@H](C)c3ccc(-c4scnc4C)cc3)C(C)(C)C)cc2)cc1`, the growth is 32.7%.

For `CCOC(=O)c1cccc(NC2=C(Cl)C(=O)c3nc(C)ccc3C2=O)c1`, the growth is 97.8%. As for `CC(C)(C)Nc1nc2c(OCCc3ccccc3)cccn2c1-c1cccc(Oc2ccccc2)c1`, the growth is 10.2%. In the case of `O=C(CCCCCCNC(=O)c1csc(Br)n1)NO`, the growth is 23.5%. Turning to `CCOC(=O)c1c(NC(=O)c2ccc(C(F)(F)F)cc2)sc2c3c(ccc12)OCN(C)C3`, the growth was -48% (active).

Consider `O=C1C(N2CCN(c3ccccc3)CC2)=C(Cl)C(=O)c2ncccc21`, for which the growth was 73.5%. For `COc1ccccc1/C=C1\Oc2ccc(O)c(O)c2C1=O`, the growth was 94.1%. Turning to `COc1cccc2c1C=CC1(O2)Oc2cccc(OC)c2C=C1C` (centres undefined), the growth is 23.5%. Regarding `COc1ccc(C(C)=C(c2ccc(OCCN3CCCCCC3)cc2)c2ccc(OCCN3CCCCCC3)cc2)cc1`, the growth was 0.8% (active). For the molecule `O=C(CCCCCCN1CC(=O)N2[C@@H](c3ccccc3Br)c3[nH]c4ccccc4c3C[C@H]2C1=O)NO`, the growth was 34.1%. Same read-out and setting: the figure for `Cc1ccc2c(n1)C(=O)C(Cl)=C(Nc1cccc(C(F)(F)F)c1)C2=O` is 76%; for `CCC(=C(c1ccc(OCCN2CCCCCC2)cc1)c1ccc(OCCN2CCCCCC2)cc1)c1ccc(Cl)cc1` it is 2.46% (active). Regarding `CN1CCN(CCNc2nc(-c3cccc(NS(=O)(=O)c4cccc5c(N(C)C)cccc45)c3)cs2)CC1`, the growth is 75.9%. In the case of `CC(Nc1c(C#N)cnc2ccc(-c3cncc(-c4n[nH]c(=O)o4)c3)cc12)c1ccccc1` (centres undefined), the growth was 18.1%.

On to `CC(=O)N(O)CCCCCNC(=O)CCC(=O)N(O)CCCCCNC(=O)CCC(=O)N(O)CCCCCN(CCCCCCCCCC[P+](c1ccccc1)(c1ccccc1)c1ccccc1)CCCCCCCCCC[P+](c1ccccc1)(c1ccccc1)c1ccccc1`, for which the growth was 10.5%. Same read-out and setting: next, `Cn1cc(-c2cc3ncnc(Nc4ccc(CC(=O)Nc5nc(C(C)(C)C)cs5)cc4)c3s2)cn1`: 38.1%; `CCOC(=O)C1=C(C)NC(C)=C(C(=O)OC(C)C)C1c1cccc(C#N)c1` (centres undefined): 103%. On to `Cc1cc2nc(C(Cl)Cl)nc(-c3ccc(S(=O)(=O)N(C)C)cc3)n2n1`, for which the growth is 33.9%.

For the origin of these results see PubChem BioAssay (NCI).
